This is an account of results in PubChem BioAssay (NCI).

Test systems include NCI-H23 lung; NCI-H226 lung; HOP-62 NSCLC; NCI-H460 lung; NCI-H522 lung; A549/ATCC NSCLC; 786-0 renal; COLO 205 colon; HOP-92 NSCLC.
Common to all, as to assay: NCI-60 one-dose screen, 48 h (100 = growth as untreated, 0 = no growth, -100 = all killed)
What all share (conditions): 10 µM unless noted

The panel holds about 83,000 compounds, 20% with a hit somewhere; the sample as a whole holds those more often.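 Results are percent growth after 48 hours of single-concentration exposure. 100 means growth as in untreated cells, lower positive values show inhibition; negative values down to -100 show cell death.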 Unmarked numbers belong to inactive results. Activity calls are given as the source filed them. How the source made its calls: active means growth percent below 10; inactive means the rest.

As to `CCCC(=O)NC(c1cccnc1)c1ccc2c(C)ccnc2c1O` (stereo not drawn), the growth in the assay on NCI-H23 lung was 37.8%; with NCI-H226 lung, 17.2%; with HOP-62 NSCLC, 23.4%; in the assay with NCI-H460 lung, 6.08% (active); with NCI-H522 lung, 0.954% (active); in the assay with A549/ATCC NSCLC, 16%. Also, the results for the growth with 786-0 renal and in the assay with COLO 205 colon were 26% and 9.55% (active), respectively.

Turning to `Cc1cn(-c2cc(NC(=O)c3cncc(C#Cc4cnc5ccc(O[C@H]6CCOC6)nn45)c3)cc(C(F)(F)F)c2)cn1`, the growth is 53.7% in the assay with NCI-H23 lung; 44.9% with NCI-H226 lung; 87.9% with HOP-62 NSCLC; 99.9% in the assay with NCI-H460 lung; -9.26% (active) in the assay with HOP-92 NSCLC; 93.2% in the assay with NCI-H522 lung. For the same molecule, the growth with A549/ATCC NSCLC was 91.7%; in the assay on 786-0 renal, 105%; in the assay with COLO 205 colon, 69.1%.

Consider `NC(=O)c1c(NC(=O)c2cccc(C(F)(F)F)c2F)sc2c1CCC(=O)C2`, for which the growth is 4.57% (active) in the assay on NCI-H23 lung; 24.8% in the assay with NCI-H226 lung; 58.4% in the assay with HOP-62 NSCLC; 10.9% in the assay with NCI-H460 lung; 13.8% in the assay with HOP-92 NSCLC; -11.4% (active) in the assay with NCI-H522 lung. Besides, the growth in the assay on A549/ATCC NSCLC is 64.8%; in the assay with 786-0 renal, 30.2%; in the assay with COLO 205 colon, -9.67% (active).

With `C#C[C@]1(O)CC[C@H]2[C@@H]3CC=C4c5sc(-c6cccc(F)c6)nc5CC[C@]4(C)[C@H]3CC[C@@]21C`, the growth in the assay with NCI-H23 lung was 84.2%; in the assay with NCI-H226 lung, 83.5%; with HOP-62 NSCLC, 91.4%; in the assay on NCI-H460 lung it was 93.5%; in the assay on NCI-H522 lung, 89.2%; in the assay with A549/ATCC NSCLC, 83.8%. In addition, the growth in the assay with 786-0 renal was 65.3%; with COLO 205 colon, 97.9%.

`O=C1[C@H]2Cc3c([nH]c4ccccc34)[C@H](c3ccc(Cl)cc3)N2C(=O)CN1C1CCN(Cc2c(Cl)cccc2Cl)CC1`: the growth in the assay on NCI-H23 lung was 86.5%; in the assay on NCI-H226 lung, 72.5%; in the assay with HOP-62 NSCLC, 80.1%; with NCI-H460 lung it was 68%; in the assay with HOP-92 NSCLC it was 55.1%; in the assay with NCI-H522 lung it was 75.3%. Also, the growth was 66.9% with A549/ATCC NSCLC, 66% in the assay on 786-0 renal and 54.8% with COLO 205 colon.

As to `COc1ccc(S(=O)(=O)NCCCNc2nccc(-n3cnc4ccccc43)n2)cc1`, the growth in the assay with NCI-H23 lung is 91.9%; in the assay on NCI-H226 lung it was 73.2%; with HOP-62 NSCLC, 94.9%; with NCI-H460 lung, 97.3%; in the assay on HOP-92 NSCLC it was 75.8%; in the assay with NCI-H522 lung, 81.1%. In addition, the growth with A549/ATCC NSCLC is 106%; in the assay with 786-0 renal it was 95.9%; in the assay with COLO 205 colon it was 108%.

As for `O=C1c2c(c3c4cc(O)ccc4oc3c3[nH]c4ccccc4c23)C(=O)N1O`, the growth with NCI-H23 lung is 2.57% (active); in the assay with NCI-H226 lung, 63.6%; in the assay with HOP-62 NSCLC, -25.6% (active); in the assay with NCI-H460 lung, -6.86% (active); in the assay on HOP-92 NSCLC, -8.01% (active); in the assay on NCI-H522 lung, -5.7% (active). The growth was 43.5% in the assay with A549/ATCC NSCLC, 2.62% (active) in the assay with 786-0 renal and 61.5% in the assay with COLO 205 colon.

On to `C#CCOc1ccccc1C(Nc1ccccc1)c1nnnn1C1CCCCC1` (stereo not drawn), for which the growth in the assay on NCI-H23 lung was 103%; with NCI-H226 lung it was 107%; in the assay on HOP-62 NSCLC, 103%; in the assay on NCI-H460 lung, 103%; in the assay on HOP-92 NSCLC, 103%; with NCI-H522 lung, 80.1%. Further, the figures for the growth in the assay on A549/ATCC NSCLC, in the assay on 786-0 renal and in the assay on COLO 205 colon were 96%, 88.3% and 112%, respectively.

For `CN(C)c1ccc(/C=N/Nc2nc(N/N=C/c3ccc(N(C)C)cc3)nc(N3CCOCC3)n2)cc1`, the growth was 99.3% with NCI-H23 lung; 93.5% in the assay with NCI-H226 lung; 106% in the assay with HOP-62 NSCLC; 16.7% in the assay on NCI-H460 lung; 109% with HOP-92 NSCLC; 98.9% with NCI-H522 lung. The growth with A549/ATCC NSCLC was 74.9%; with 786-0 renal, 84.6%; in the assay with COLO 205 colon, 108%.

Consider `CC1OC(O[C@@H]2[C@H](O)C(CO)OC(O[C@H]3COC(O[C@H]4CC[C@]5(C)[C@H]6CC[C@]78OC[C@@]9(CC[C@](C)(C=O)C[C@H]97)C(=O)C[C@@]8(C)[C@]6(C)CC[C@H]5C4(C)C)[C@@H](O)[C@@H]3O)[C@H]2OC2OC[C@@H](O)[C@@H](O)[C@@H]2O)[C@@H](O)[C@@H](O)[C@H]1O` (stereo partly drawn), for which the growth was 94.8% in the assay on NCI-H23 lung; 82.7% with NCI-H226 lung; 75.2% in the assay on HOP-62 NSCLC; 98.5% in the assay with NCI-H460 lung; 87.1% with NCI-H522 lung; 90.6% in the assay with A549/ATCC NSCLC. Also, the growth in the assay on 786-0 renal was 95.5%; in the assay with COLO 205 colon it was 92.6%.

For the molecule `CCCC(=O)NC(c1cccnc1)c1cc(C(C)=O)c2cccnc2c1O` (stereo not drawn), the growth in the assay with NCI-H23 lung was 48.6%; in the assay on NCI-H226 lung, 25%; with HOP-62 NSCLC, 26.2%; in the assay on NCI-H460 lung, 12.1%; with HOP-92 NSCLC it was 43.3%; in the assay on NCI-H522 lung, 18.6%. In addition, the results for the growth in the assay with A549/ATCC NSCLC, in the assay with 786-0 renal and in the assay with COLO 205 colon were 18.9%, 32.2% and 15.6%, respectively.

For the molecule `O=C1CC2(CCOCC2)Oc2ncccc21`, the growth with NCI-H23 lung is 72.5%; with NCI-H226 lung it was 103%; with HOP-62 NSCLC, 101%; with NCI-H460 lung, 106%; in the assay on HOP-92 NSCLC, 94.6%; in the assay with NCI-H522 lung, -49.2% (active). For the same molecule, the growth in the assay with A549/ATCC NSCLC is 102%; in the assay with 786-0 renal, 47.7%; in the assay on COLO 205 colon it was -13.7% (active).

With `COc1cc(OC)c(S(N)(=O)=O)cc1C(=O)/C=C/c1ccccc1`, the growth was 28.2% in the assay on NCI-H23 lung; 38.8% with NCI-H226 lung; 24.8% with HOP-62 NSCLC; 3.32% (active) with NCI-H460 lung; 2.22% (active) with HOP-92 NSCLC; 25.8% with NCI-H522 lung. Further, the values for the growth in the assay with A549/ATCC NSCLC, with 786-0 renal and in the assay on COLO 205 colon were 57.1%, 15.3% and 27.5%, respectively.

Turning to `O=S(=O)(Nc1cc(Cl)c(F)c(Cl)c1)c1ccc(-c2cnc(C3CC3)o2)cc1`, the growth with NCI-H23 lung is 45.3%; with NCI-H226 lung it was 49.4%; in the assay on HOP-62 NSCLC it was 36.2%; with NCI-H460 lung, 16.5%; with HOP-92 NSCLC it was 63%; with NCI-H522 lung it was 32.8%. The growth was 41.5% in the assay on A549/ATCC NSCLC, 43.5% with 786-0 renal and 8.82% (active) in the assay on COLO 205 colon.
